Results on 17 compounds are retold here after the supplement of paper PMC3484114.

± gives the standard deviation.

This assay relates to OVCAR-3-derived ovarian cancer stem-like cells (spheroids). In words: cell growth relative to untreated control; higher = more growth (less inhibition). The note with it: 2.29 µM; 96 h. In a few lines:
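Stem-like cells derived from OVCAR-3 spheroids were dissociated with trypsin and seeded at 50,000 cells/mL in stem cell medium in ultra-low attachment 96-well plates, then preincubated for 24 h. Each compound was added at 2.29 uM to 4 replicate wells and left for 96 h at 37°C, 5% CO2. Viability came from TOX8 resazurin fluorescence (ex 560/em 590 nm) read after 4 h. Percent growth was expressed relative to untreated wells, after blank subtraction and removal of outliers by the Grubbs test.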
`BrC(/C=N/Nc1nnc(-c2ccccc2)c(-c2ccccc2)n1)C(Br)c1ccccc1` (configuration not stated) gave a cell growth of 93.9 ± 17%. With `O=C1C(CN2CCCCC2)CCCC1CN1CCCCC1` (configuration not stated) the figure was 62.5 ± 28%; with `CN(C)c1ccc(/C=C2\Cc3ccccc3C2=O)cc1Br`, 169 ± 23%. The compound `Cc1ccc([S+](c2ccccc2)c2cc(C)ccc2C)cc1.O=C(OC(C(=O)[O-])C(OC(=O)c1ccccc1)C(=O)O)c1ccccc1` (configuration not stated) returned a cell growth of 43.6 ± 5.1%. To `CC(=O)OCc1cc(=O)n(C)c2c3c4c(cc12)c(C)cc(=O)n4CO3` belongs 95.1 ± 21%. To `COC(=O)c1c[nH]c2c1-c1cc(C(=O)OCc3ccccc3)n(S(=O)(=O)c3ccc(C)cc3)c1C(=O)C2=O` belongs 20.9 ± 3.5%; to `N#CC(=C1C=CC(=NO)C=C1)c1ccc(Cl)cc1`, 91.1 ± 17%.

The compound `CCN(CC)CC(C)(C)C(=O)/C=C/c1ccc(C)cc1` returned a cell growth of 80.7 ± 22%. With `CC(=O)C(N1CCCCC1)C(O)(C(F)(F)F)C(F)(F)F` (configuration not stated) the figure was 107 ± 38%; with `CC(=O)Nc1ccc(-c2nc3ccccc3s2)cc1`, 171 ± 32%. With `CC[n+]1c(-c2ccccc2)c2cc(N)ccc2c2ccc(N)cc21` the figure was 15 ± 9.7%; with `[N-]=[N+]=Nc1ccc2c(c1)Sc1ccccc1N2CCCCN1CCN(Cc2ccc(C(=O)c3ccccc3)cc2)CC1`, 95.1 ± 13%; with `COc1cc2c3c(n(C)c(=O)c2cc1OC)-c1cc2c(cc1C3=O)OCO2`, 101 ± 38%. In turn, `COc1ccc(/C(=N/O)C(c2ccc(OC)cc2)C2C(=O)Oc3ccccc32)cc1` (configuration not stated) returned a cell growth of 73.1 ± 14%. To `COc1cc(OC)c(OC)cc1/C=C/c1ccnc2ccccc12` belongs 75.8 ± 10%; to `COc1ccc(O)cc1`, 62.6 ± 18%. Regarding `COc1ccc2cc1Oc1ccc(cc1)CC1c3c(cc(OC)c4c3Oc3cc5c(cc3O4)CCNC5C2)CCN1C` (configuration not stated), the cell growth was determined as 71.8 ± 23%.
